# Screens from PubChem BioAssay.
# Hits are enriched below; roughly 1.8% of the tested compounds scored in any of these assays.
# CCHFV vOTU inh = CCHFV vOTU protease inhibition; Pep-AMC fluorescence; inhibition, % at 11.5 µM; 0.55% of 370,000 active; AID 651958; in the data active = inhibition above about 30%; also: 0% = vehicle wells with enzyme and 100% = no enzyme wells
# VHR inh abs = inhibitors of human VHR1 phosphatase (DUSP3) | P51452 | recombinant VHR phosphatase, pNPP absorbance | inhibition, % at 13.3 µM | 0.52% of 290,000 active | AID 1654; in the data active = inhibition above about 50%
# Vc quorum ag = induces V. cholerae light production without autoinducers. activation, % at 18.7 µM. V. cholerae BH1578 lux reporter, luminescence, 6 h. 0.16% of 350,000 active; in the data active = activation mostly above about 9.7%, no sharp cut-off
# Y pestis TopoI = Y. pestis Topo-I inhibition via cleavage products; Y. pestis Topo-I cleavage product accumulation, plate reader; activity, % at 10 µM; 0.064% of 360,000 active; AID 504884; in the data active = activity above about 50%, passing the limit was not always enough
# MazF activator = increases E. coli MazEF RNase cleavage of RNA. activation, % at 20 µM. 0.32% of 350,000 active. P0AE70. FAM/BHQ RNA-DNA oligo cleavage fluorescence, 5 h; in the data active = activation above about 50%
# PrPC TRFRET = cell surface PrPC inhibition, primary TR-FRET screen; inhibition, % at 13.8 µM; TR-FRET read-out; 0.43% of 370,000 active; P04156; in the data active = inhibition above about 24%; also: 0% = median of the test wells and 100% = reference compound wells
# PrPC confirm = confirmation of inhibitors of cell surface human prion protein | shares compounds with PrPC TRFRET | cell surface PrPC level, TR-FRET | inhibition, % at 13.8 µM | 65% of 1,500 active; in the data active = inhibition above about 25%
# LD9 cytotox = kills or reduces viability of LD9 cells in PrPc counter-screen. LD9 cells cytotoxicity, luminescence viability. 29% of 1,500 active. inhibition, % at 13.8 µM. shares compounds with PrPC TRFRET; in the data active = inhibition above about 9.5%
# An asterisk follows results filed as active; i = inactive; . = not tested or not shown.
SMILES,CCHFV vOTU inh,VHR inh abs,Vc quorum ag,Y pestis TopoI,MazF activator,PrPC TRFRET,PrPC confirm,LD9 cytotox
O=C(NC(=S)NC1CCS(=O)(=O)C1)c1ccccc1 (centres undefined),11.9,2.3,i,-1.0,-1.5,-0.9,.,.
CC1(C)Cc2c(sc(NC(=O)c3ccc(C(=O)c4ccccc4)cc3)c2C(N)=O)C(C)(C)N1,7.0,14.5,i,-29.5,4.9,36.2*,-15.1,18.7*
CCOC(=O)Nc1sc(C)nc1-c1ccccc1,-6.8,44.4,-0.4,-0.4,0.3,1.4,.,.
Cc1ccc(NC(=O)CSc2ncnc3ccccc23)cc1S(=O)(=O)N1CCOCC1,-6.3,21.3,-0.3,-0.5,0.0,61.1*,55.3*,-10.9
O=C(OC12CCCN(C1)/C(=C/c1ccccc1)C2)c1ccc(F)cc1 (centres undefined),17.2,.,.,.,.,-4.3,.,.
CCn1c(=O)c(C(=O)NCc2ccccn2)c(O)c2ccccc21,-2.4,29.2,i,4.8,-4.8,30.0*,39.7*,-5.2
NC(N)=N/N=C/c1cn(-c2ccccc2)nc1-c1cccs1,18.6,23.4,-0.1,-34.2,-2.0,27.0*,3.0,59.6*
O=C(O)C(=Cc1ccccc1[N+](=O)[O-])c1ccc2c(c1)OCO2,-16.3,.,i,1.0,11.6,27.3*,0.2,-6.8
